# Screening results as filed in PubChem.
# Cav3 T inh = inhibitors of human Cav3.2 T-type calcium channel. Cav3.2-expressing cells, Fluo-4 calcium fluorescence FDSS; active compounds read low. B-score at 10 µM. 4% of 100,000 active. AID 449739;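 active = single-dose well whose peak fluorescence ratio is a statistical outlier from its plate by either plate-standardised score or position-corrected B-score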
# PostGolgi yeast = growth inhibition of a yeast mutant, post-Golgi transport screen; AID 739; 0.9% of 98,000 active; post-Golgi transport phenotypic cell assay; inhibition, % at 10 µM;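 note: yeast cells grown in 1536-well plates; yeast grown about 18 h at 30C before absorbance read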
# TNAP act DEA = activators of human TNAP at intermediate phosphate acceptor | P05186 | purified TNAP, CDP-star luminescence, 100 mM DEA, 30 min; active compounds read high; scale: 0 levamisole-inhibited, 1 vehicle-only enzyme | activation factor at 20 µM | 64,000 tested, under 10 active | AID 813;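 active = activation factor of at least 2 at 20 µM, relative to controls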
# PostGolgi ctrl = yeast control strain growth, post-Golgi counter-screen; efflux-deficient yeast background strain, growth absorbance A615, 16 h; inhibition, % at 10 µM; 5% of 98,000 active; AID 738
# DAT uptake mod = changed human dopamine transporter uptake under cocaine IC80 | Q01959 | LLC-PK1 hDAT cells, [14C]-dopamine uptake with cocaine IC80; actives deviate in either direction | B-score at 10 µM | 1.3% of 110,000 active | AID 449768;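 active = Z score or B-score, a plate-position-corrected score, falls beyond the plate's 99.7% confidence bounds, in either direction; inactive = both scores lie inside the 99.7% bounds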;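 note: scored against the spread of the other compound wells on the same plate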
# Target sequence (Q01959 whole entry, looked up): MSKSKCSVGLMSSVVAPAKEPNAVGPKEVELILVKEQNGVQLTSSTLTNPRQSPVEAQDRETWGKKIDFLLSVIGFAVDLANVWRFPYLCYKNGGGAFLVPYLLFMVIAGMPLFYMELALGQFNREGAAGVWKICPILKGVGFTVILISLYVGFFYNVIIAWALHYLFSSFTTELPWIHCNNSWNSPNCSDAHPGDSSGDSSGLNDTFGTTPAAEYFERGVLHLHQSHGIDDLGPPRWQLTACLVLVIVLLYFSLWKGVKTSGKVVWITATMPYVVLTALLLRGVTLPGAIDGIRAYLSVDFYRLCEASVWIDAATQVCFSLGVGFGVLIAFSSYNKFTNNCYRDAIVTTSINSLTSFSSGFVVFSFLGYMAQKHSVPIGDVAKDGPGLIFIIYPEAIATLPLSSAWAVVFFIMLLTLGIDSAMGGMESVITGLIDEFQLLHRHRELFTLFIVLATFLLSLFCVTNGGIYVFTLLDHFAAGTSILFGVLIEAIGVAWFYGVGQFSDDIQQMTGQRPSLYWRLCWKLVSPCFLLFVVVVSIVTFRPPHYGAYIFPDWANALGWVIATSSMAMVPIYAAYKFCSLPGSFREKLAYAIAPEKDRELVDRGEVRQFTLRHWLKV
# Smad3 inh = Smad3 (human) transcription factor binding inhibition. TR-FRET Smad3/Dy647-FoxH1 peptide binding, europium anti-His. inhibition, % at 25 µM. 0.29% of 88,000 active;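 active = compounds that reduce the energy-transfer binding signal between the protein and its labelled peptide by more than half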;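 note: 0% = Smad3 plus labelled peptide maximal FRET and 100% = peptide-only background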
# Starred values were filed as active, the others as inactive; / = no result shown. Compounds with a hit are over-represented: about 8.7% of the library has one in this group of screens. Cut-off read from the data, not from the text of the source, unless noted: active = inhibition above about 30%; inactive = the rest.
SMILES,Cav3 T inh,PostGolgi yeast,TNAP act DEA,PostGolgi ctrl,DAT uptake mod,Smad3 inh
CCN(CC)S(=O)(=O)N1CCC(C(=O)NCC2COc3ccccc3O2)CC1 (configuration not stated),-0.009,2,0.9,-7,0.39,6
O=C(Cc1cccs1)NCc1ccc2c(c1)OCO2,0.024,-2,0.9,1,-0.17,-7
CCCCc1nc(NCCNC(=O)c2ccccc2)c(C#N)c2c1CSC(C)(C)C2,-4.5*,15,/,99*,0.19,0
Cc1ccc(CCNC(=O)C2CC(c3cccc(F)c3)=NO2)cc1 (configuration not stated),-0.28,/,/,/,-0.084,/
O=C(Nc1ccccc1)N1CCCC2CCCCC21 (configuration not stated),-0.94,30*,1,1,-0.018,0
Cc1ccccc1CSCCNC(=O)CSCc1ccc([N+](=O)[O-])cc1,/,-5,/,23,/,/
O=c1c2ccccc2nc(SCc2cn3ccsc3n2)n1-c1ccc(F)cc1,-2.6,-2,1,52*,1.7,8
CC(Cc1cccs1)NC(=O)Nc1ccc(Cl)c(Cl)c1 (configuration not stated),/,-4,/,69*,/,-5
O=C(CN1C(=O)CSc2ccccc21)NCCC1=CCCCC1,/,7,1,10,/,3
CN(C)CCOCCP(=O)(c1ccccc1)c1ccccc1,-0.37,2,1,11,0.43,-8
Cc1ccccc1OCc1nc2ccccc2c(=O)n1N,-0.23,-2,/,6,1.2,5
CC(c1nnc(SCC(=O)c2c(N)n(C)c(=O)n(C)c2=O)n1-c1ccc(Cl)cc1)N(C)C (configuration not stated),0.38,14,1,37*,0.006,-1
C=CCN1C(c2ccccc2)=CS/C1=C(\C#N)c1nnc2n1CCCCC2,0.56,3,0.9,15,0.91,51*
COc1ccccc1NC(=O)Cc1noc(CSc2cccc[n+]2[O-])n1,1.3,-6,/,18,-0.27,/
Cc1ccc(C2CN(C)C3(C(=O)Nc4ccccc43)C23COc2ccccc2C3=O)cc1 (configuration not stated),/,-5,/,80*,/,/
COc1cccc(C(=O)Nc2nnc(-c3cccs3)o2)c1,/,-8,0.9,39*,/,4
CCOc1ccc(OCC)c(NS(=O)(=O)c2cccc3nsnc23)c1,-1,27,0.9,11,0.02,5
O=[N+]([O-])c1cccnc1N1CCC(c2cc(-c3ccc(Cl)cc3)n[nH]2)CC1,-1.7,3,/,69*,0.079,-3
O=C(NCc1ccco1)c1ccc2c(c1)C(=O)N(Cc1ccccc1)C2=O,-4.7*,-4,0.9,44*,-0.76,12
CC(C)c1ccc(SCc2noc(C(=O)NCC3CCCO3)c2C(=O)O)cc1 (configuration not stated),0.035,10,/,-13,0.22,/
Cc1cc(C)c(C)c(S(=O)(=O)NCc2ccco2)c1C,-3,-4,1,34*,0.59,-23
Cc1nc2ccccc2c2oc(C(=O)N3CCc4ccccc4C3)cc12,1.1,-10,0.9,35*,1.6,1
CCNc1nc(NC(C)C)nc(N(C#N)CCOc2ccccc2)n1,-5*,-13,/,16,-0.36,-2
CCN(CC)S(=O)(=O)c1cc(C(=O)Nc2cc(Cl)ccc2N2CCN(C)CC2)ccc1Cl,-7.6*,4,/,16,2.9*,/
O=C(O)/C=C\C(=O)Nc1ccccc1C#Cc1ccc(Br)cc1,-1.7,23,/,-1,-0.93,/
SMILES,Cav3 T inh,PostGolgi yeast,TNAP act DEA,PostGolgi ctrl,DAT uptake mod,Smad3 inh
Cc1ccc(NC(=S)NCc2ccc3c(c2)OCO3)c(C)c1,-1.3,0,/,4,1.4,/
Cn1cccc1-c1nc2ccc(NC(=O)c3ccccc3)cc2[nH]1,-3,-4,0.9,7,1.6,3
CC(C)=CC(=O)OCC(=O)Nc1nc(C)c(Cl)cc1Cl,0.012,-1,1,-4,0.025,8
O=C(Nc1ccc(Cl)cc1)C1CCCN(S(=O)(=O)c2cnc[nH]2)C1 (configuration not stated),1,-8,0.9,-1,-0.52,9
CCOC(=O)C1=C(O)/C(=C\c2cccc(OC)c2)N=C1C,1.1,-4,/,-2,-0.15,/
O=C(Cn1cnc2c(cnn2-c2ccccc2Cl)c1=O)N1CCc2ccccc21,0.46,-5,0.9,7,-0.76,4
COCc1c(C(=O)N2CCN(c3ccc(C(F)(F)F)cn3)CC2)oc2ccccc12,-4.7*,3,/,12,-0.93,1
CCN(CC)C(=O)c1sc(NC(=O)C(Sc2ccccc2)c2ccccc2)c(C(=O)OC(C)C)c1C (configuration not stated),-4.5*,-6,/,8,1,/
O=C(O)c1ccccc1C(=O)Nc1cc2c(cc1Br)-c1ccccc1C2=O,/,/,/,/,/,101*
COc1ccc(C(CC(=O)Nc2ccc(F)cc2)c2ccccc2)cc1 (configuration not stated),-6.2*,1,/,17,0.1,/
COc1ccc(C2(C(=O)Nc3nncs3)CCCC2)cc1,1.3,-5,/,-1,-0.66,-6
CCCc1nc(SCC(=O)N2CCc3ccccc32)c2c(=O)n(C)c(=O)n(C)c2n1,/,/,0.9,/,/,12
C=CCOn1c(=O)c(-c2ccc(OC)cc2)[n+]([O-])c2ccccc21,-0.55,17,0.9,10,0.48,-6
Cc1cccc(C(=O)OCC(=O)Nc2ccc(N3CCCCC3)cc2)c1O,-0.32,4,0.9,-3,-0.045,-2
CCCCOc1ccc(C(=O)NCc2ccccn2)cc1,0.068,-4,1,35*,1.2,10
Cc1cc(C)cc(OC(=O)CS(=O)c2ccc(C(F)(F)F)cc2[N+](=O)[O-])c1 (configuration not stated),1.1,13,/,35*,0.88,3
CN1CCN(C2=NC3(CCCC3)C(C#N)C(=O)N2)CC1 (configuration not stated),0.07,2,0.9,-1,-0.28,3
Cc1ccc(OCC(=O)N2CCN(C(=O)Cc3ccccc3)CC2)cc1,0.44,3,1,31*,0.78,6
CCC(C)(C)NC(=O)C(c1ccccc1)N(C(=O)c1csnn1)C1CC1 (configuration not stated),-0.26,/,/,/,-1.1,-2
COc1ccccc1NC(=O)c1nn(-c2ccccc2)ccc1=O,/,-2,/,28,0.21,/
Cc1ccc2nc(NC(=O)Cc3cccs3)sc2c1,-3.6*,9,/,3,0.03,-13
O=C(Nc1ccc(F)cc1)N1CCN(c2ccc3nnc(-c4ccc(F)cc4)n3n2)CC1,1.3,7,/,1,0.056,-9
O=C(CN(C1CCCCC1)S(=O)(=O)c1ccc(Cl)cc1)N1CCOCC1,0.48,2,/,9,-0.22,13
Cc1ccnc(SCC(=O)n2c3c(c4ccccc42)CC(C)CC3)n1 (configuration not stated),-0.48,-5,/,35*,-0.62,/
